Calls of active or inactive are those of the source. How the source made its calls: active means hit-call score of the fitted dose curve at least 0.9, where 1 is the maximum; inactive means score below 0.9.
Target: Transcriptional activator Myb (Homo sapiens) (UniProt P10242)
Assay: ATG_Myb_CIS: Attagene CIS-FACTORIAL HepG2 Assay for human Myeloblastosis (Myb) Proto-Oncogene Transcription Factor (AID 2282986)
Details: HepG2 Attagene CIS-FACTORIAL Myb reporter transcription; actives raise or lower the signal
Experimental: ATG_CIS is a cell-based, multiplexed-readout assay that uses HepG2, a human liver cell line, with measurements taken at 24 hours after chemical dosing in a 24-well plate.ATG_Myb_CIS is one of 52 assay component(s) measured or calculated from the ATG_CIS assay. It is designed to make measurements of mRNA induction, a form of inducible reporter, as detected with fluorescence intensity signals by Reverse transcription polymerase chain reaction (RT-PCR) and Capillary electrophoresis technology.Data from the assay component ATG_Myb_CIS was analyzed into 1 assay endpoint. This assay endpoint, ATG_Myb_CIS, was analyzed with bidirectional fitting relative to DMSO as the negative control and baseline of activity. Using a type of inducible reporter, measures of mRNA for gain or loss-of-signal activity can be used to understand the reporter gene at the transcription factor-level as they relate to the gene MYB. Furthermore, this assay endpoint can be referred to as a primary readout, because this assay has produced multiple assay endpoints where this one serves a reporter gene function. To generalize the intended target to other relatable targets, this assay endpoint is annotated to the dna binding intended target family, where the subfamily is MYB proteins.
Human liver HepG2 cells are transiently transfected with multiple reporter transcription units (MRTUs) in 6-well plates using FuGene 6 reagent (Roche; 3 ml FuGene/1 mg DNA). The MRTU constructs are regulated by a cis-regulating element (promoter). […] A major difference between the CIS and TRANS system is that in CIS activities of endogenous TFs are measured, whereas the TRANS assay evaluates changes in activities of exogenous, chimeric NR-Gal4 proteins. […] At the end of 24 hour incubation, total RNA was isolated using TriZol reagent (Invitrogen). The isolated RNA is then reverse-transcribed using oligo(dT) primer and Mo-MLV reverse transcriptase (Invitrogen) with DNAse I (Ambion) treatment for 30 min. The one-tenth of the produced cDNA was amplified by PCR using Taq DNA polymerase (Invitrogen) and two reporter sequence-specific primers. The PCR products were fluorescently labeled by primer extension with 6-arboxyfluorescein (6-FAM) 5'-labeled reporter sequence-specific primer (2 min at 95 C, 20 s at 68 C and 10 min at 72 C) and these products were digested with 5U of HpaI (New England Biolabs) for 2h at 37 C. The fragments were purified using Qiaquick PCR columns (Qiagen), analyzed on an ABI 3130xL genetic analyzer (Applied Biosystems) with peak positions identified by using a set of X-rhodamine (ROX)-labeled MapMarker1000 molecular weight standards (BioVentures). The raw capillary electrophoresis data was processed using Attagraph software (Attagene).

Chain of Transcriptional activator Myb (Homo sapiens) (P10242 whole entry, looked up): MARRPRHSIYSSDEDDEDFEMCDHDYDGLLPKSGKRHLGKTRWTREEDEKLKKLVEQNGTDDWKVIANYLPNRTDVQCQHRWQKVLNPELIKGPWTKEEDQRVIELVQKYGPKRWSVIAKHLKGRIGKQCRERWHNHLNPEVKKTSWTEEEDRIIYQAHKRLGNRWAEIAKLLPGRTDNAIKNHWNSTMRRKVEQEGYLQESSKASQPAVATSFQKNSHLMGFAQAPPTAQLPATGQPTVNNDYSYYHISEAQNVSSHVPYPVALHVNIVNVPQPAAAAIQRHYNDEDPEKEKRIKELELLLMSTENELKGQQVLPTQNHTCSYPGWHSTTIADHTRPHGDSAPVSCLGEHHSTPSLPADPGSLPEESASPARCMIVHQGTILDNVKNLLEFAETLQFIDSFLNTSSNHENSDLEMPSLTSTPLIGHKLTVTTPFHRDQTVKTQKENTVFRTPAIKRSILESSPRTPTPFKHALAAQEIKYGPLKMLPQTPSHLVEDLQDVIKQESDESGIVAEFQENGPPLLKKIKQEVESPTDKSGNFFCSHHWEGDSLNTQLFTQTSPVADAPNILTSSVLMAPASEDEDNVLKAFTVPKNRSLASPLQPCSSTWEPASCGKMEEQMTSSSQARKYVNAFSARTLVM

outcome, inactive:
O=Cc1ccc(F)cc1, COc1ccnc(CS(=O)c2nc3cc(OC(F)F)ccc3[nH]2)c1OC (stereo not given), CC(C)C1CCC(O)CC1 (stereo not given), CC1(C)[C@@H]2CC[C@@]1(C)[C@H](O)C2, O=C[C@H](O)[C@H](O)[C@H](O)CO, CC(C)C(C)(C)C(C)(C)C(C)(C)S, COCCOCCOCCOCCOCCO, CCn1c2ccccc2c2cc(N)ccc21, CCCCCC(=O)OCCc1ccccc1, CCC(=O)OCc1ccccc1, O=[N+]([O-])c1cc(C(F)(F)F)ccc1Cl, CCC(=O)/C=C/C1C(C)=CCCC1(C)C (stereo not given), O=C(O)CN(CCN(CC(=O)O)CC(=O)O)CCN(CC(=O)O)CC(=O)O, CCCCCCCCCCCCCCCCCC(=O)OCC(CC)CCCC (stereo not given), COc1ccc(NC(=O)CC(C)=O)cc1, CC1=CC(=O)NS(=O)(=O)O1, O=C1O[C@@H]2[C@@H](O)[C@H](O)O[C@@H]2[C@H]1O, C=C(C)C(=O)OCc1ccccc1, O=c1oc(=O)c2cc3c(=O)oc(=O)c3cc12, C=CCOC(=O)CCC1CCCCC1, CCO[Si](CCCS)(OCC)OCC, C=CC(=O)OCCOCCOCC, CC(C)CCCCCCCOC(=O)c1ccc(C(=O)OCCCCCCCC(C)C)c(C(=O)OCCCCCCCC(C)C)c1, CC1(C)[C@H](C(=O)OCc2cccc(Oc3ccccc3)c2)[C@@H]1C=C(Cl)Cl, CCCCCCOC(=O)CCCCC, CC1=CCC2C(C1)C2(C)C (stereo not given), CC(=O)Nc1ccc(C)cc1C, CC1CCC(C(C)(C)O)CC1 (stereo not given), O=C(O)c1ccc(C(=O)O)cc1, Cc1cccc(C)c1[N+](=O)[O-], NNc1nc(-c2ccc(N)cc2)cs1, Clc1sc(Cl)c(Cl)c1Cl, C=CC(C)(CCC=C(C)C)OC=O (stereo not given), Nc1nc2ccc([N+](=O)[O-])cc2s1, CC(C)(C)C(=O)c1ccccc1, CC(C)(Oc1ccc(CCNC(=O)c2ccc(Cl)cc2)cc1)C(=O)O, COc1nc(C)nc(N)n1, CCCCc1ccc(N)cc1, CC(C)c1cccc(O)c1, O=C(O)c1snc(Cl)c1Cl

From PubChem BioAssay (EPA / NIEHS)
